Experimental findings from PubChem BioAssay (Tox21) are described below.

The nature of test [1]: qHTS assay to identify small molecule agonists of the peroxisome proliferator-activated receptor delta (PPARd) signaling pathway - cell viability counter screen (AID 743211). Also: nearly all actives have a fitted effect of over 55% in size. Also: potency is read from the fitted curve at half-maximal effect. Put shortly: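 Viability of GeneBLAzer PPARd UAS-bla HEK293H cells was assessed after 17 h compound incubation at 37C, using CellTiter-Glo reagent added after the reporter read and luminescence recorded 30 min later.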
On the technique in general: qHTS replaces the single test concentration by a dilution series.

Test [2] deals with Peroxisome proliferator-activated receptor delta (Homo sapiens) (UniProt Q03181). Nature of the test: qHTS assay to identify small molecule agonists of the peroxisome proliferator-activated receptor delta (PPARd) signaling pathway (AID 743212; calls by dose curve). The method, boiled down: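 Tox21 library screened in GeneBLAzer PPARd UAS-bla HEK293H cells. After compound treatment at 37 C, a FRET-based beta-lactamase substrate was applied for 2 h and fluorescence recorded.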

The nature of test [3]: qHTS assay to identify small molecule antagonists of the peroxisome proliferator-activated receptor delta (PPARd) signaling pathway - cell viability counter screen (AID 743213). Also: nearly all actives have a fitted effect of over 50% in size. Put shortly: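 PPARd-bla HEK293H cells (3000/well) got compound plus 300 nM L165041 agonist for 17 h at 37 C. Viability in the same wells came from CellTiter-Glo luminescence after 30 min at room temperature.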

Test [4] has as its target Peroxisome proliferator-activated receptor delta (Homo sapiens) (UniProt Q03181). Nature of the test: qHTS assay to identify small molecule antagonists of the peroxisome proliferator-activated receptor delta (PPARd) signaling pathway (AID 743215; active = well fitted inhibition curve with a large enough effect in the signal ratio in the repeat runs, not every such curve was filed as active; the % refers to the signal ratio;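 also: cells stimulated with agonist L165041 at 300 nM final during compound exposure; series mostly up to about 62 µM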). Put shortly: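 Plated HEK293H PPARd-bla cells rested 5 h at 37 C and 5% CO2. Compound, then agonist L165041 at 300 nM final, was added; 17 h at 37 C followed. Substrate loading, 2 h room temperature, fluorescence measured.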

The target in test [5] is Bile acid receptor (Homo sapiens) (UniProt Q96RI1). Nature of the test: qHTS assay to identify small molecule antagonists of the farnesoid-X-receptor (FXR) signaling pathway (AID 743217; active = well fitted inhibition curve with a large enough effect in the signal ratio in the repeat runs, not every such curve was filed as active; the % refers to the signal ratio). The method, boiled down: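 Screen of the Tox21 10K library in quantitative HTS format using FXR-UAS-bla HEK 293T reporter cells. Agonist chenodeoxycholic acid, 50 uM final, added with compounds; 16 h incubation at 37 °C; beta-lactamase FRET fluorescence measured.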

Test [6] is described as follows: qHTS assay to identify small molecule agonists of the farnesoid-X-receptor (FXR) signaling pathway - cell viability counter screen (AID 743218). Also: nearly all actives have a fitted effect of over 45% in size. Put shortly: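 Viability of FXR-bla HEK 293T cells is measured by ATP-based CellTiter-Glo luminescence following 16 h compound treatment at 37 C and a prior 2 h room-temperature beta-lactamase substrate step.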
Test [7] deals with Bile acid receptor (Homo sapiens) (UniProt Q96RI1). Nature of the test: qHTS assay to identify small molecule agonists of the farnesoid-X-receptor (FXR) signaling pathway (AID 743220; active = well fitted activation curve with a large enough effect in the signal ratio in the repeat runs, not every such curve was filed as active; the % refers to the signal ratio). Put shortly:
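FXR-UAS-bla HEK 293T cells carrying a UAS-driven beta-lactamase reporter were plated for 5 h at 37C/5% CO2, then exposed to DMSO-dissolved Tox21 10K compounds for 16 h at 37C. A LiveBLAzer B/G FRET substrate was loaded for 2 h at room temperature before fluorescence reading.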

A short description of test [8]: qHTS assay to identify small molecule antagonists of the farnesoid-X-receptor (FXR) signaling pathway - cell viability counter screen (AID 743221; active = well fitted cell-killing curve with a large enough effect in the repeat runs, not every such curve was filed as active; also: nearly all actives have a fitted effect of over 50% in size). Put shortly: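 Quantitative HTS of the Tox21 10K library run in parallel with the beta-lactamase reporter read. HEK 293T cells carrying a UAS-driven bla reporter got compound and 50 uM CDCA (final) for 16 h; ATP-based luminescence followed.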

Test [9] has as its target Vitamin D3 receptor (Homo sapiens) (UniProt P11473). Nature of the test: qHTS assay to identify small molecule agonists of the vitamin D receptor (VDR) signaling pathway (AID 743222; calls by dose curve). The method, boiled down:
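Fluorescence from cleaved LiveBLAzer B/G FRET substrate served as readout. VDR-bla cells had been treated 16 h at 37C with test compounds in DMSO, following a 4 h settling period, and substrate was loaded for 2 h at RT.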

The target is the same in test [10]. Nature of the test: qHTS assay to identify small molecule antagonists of the vitamin D receptor (VDR) signaling pathway (AID 743223; active = well fitted inhibition curve with a large enough effect in the signal ratio in the repeat runs, not every such curve was filed as active; the % refers to the signal ratio). Put shortly: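 Fluorescence from LiveBLAzer B/G FRET substrate, read after 2 h at room temperature, reflects beta-lactamase reporter activity in VDR-bla cells treated 16 h at 37C with compounds and agonist 1alpha,25-dihydroxyvitamin D3 (3 nM final).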

Each structure is given as a SMILES string. Records with an inconclusive call do not appear. More than one record can exist for a structure, and the calls need not agree. The source made the active and inactive calls. Unless noted, calls follow the shape of the dose curve; as a rule, active = well fitted curve in the direction sought with a large enough effect in the repeat runs; inconclusive = weak or mixed curves; inactive = no such curve, though single readings can be large; an effect the other way counts as inactive or inconclusive.
% is scaled to controls: 0 for no effect and ±100 for the full control effect.

Sequence of Peroxisome proliferator-activated receptor delta (Homo sapiens) (Q03181 whole entry, looked up): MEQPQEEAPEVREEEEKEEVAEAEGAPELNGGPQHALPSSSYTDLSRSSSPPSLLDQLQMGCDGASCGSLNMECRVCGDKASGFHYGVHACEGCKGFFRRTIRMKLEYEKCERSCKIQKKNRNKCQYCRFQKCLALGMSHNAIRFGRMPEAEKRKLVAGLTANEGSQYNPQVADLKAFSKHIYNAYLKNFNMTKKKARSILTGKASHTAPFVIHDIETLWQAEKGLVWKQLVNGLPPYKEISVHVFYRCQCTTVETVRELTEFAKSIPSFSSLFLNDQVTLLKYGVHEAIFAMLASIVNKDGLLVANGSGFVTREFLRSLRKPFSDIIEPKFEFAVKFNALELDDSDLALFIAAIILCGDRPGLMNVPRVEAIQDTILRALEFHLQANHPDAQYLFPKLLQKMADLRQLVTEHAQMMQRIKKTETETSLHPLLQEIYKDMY
Sequence of Bile acid receptor (Homo sapiens) (Q96RI1 whole entry, looked up): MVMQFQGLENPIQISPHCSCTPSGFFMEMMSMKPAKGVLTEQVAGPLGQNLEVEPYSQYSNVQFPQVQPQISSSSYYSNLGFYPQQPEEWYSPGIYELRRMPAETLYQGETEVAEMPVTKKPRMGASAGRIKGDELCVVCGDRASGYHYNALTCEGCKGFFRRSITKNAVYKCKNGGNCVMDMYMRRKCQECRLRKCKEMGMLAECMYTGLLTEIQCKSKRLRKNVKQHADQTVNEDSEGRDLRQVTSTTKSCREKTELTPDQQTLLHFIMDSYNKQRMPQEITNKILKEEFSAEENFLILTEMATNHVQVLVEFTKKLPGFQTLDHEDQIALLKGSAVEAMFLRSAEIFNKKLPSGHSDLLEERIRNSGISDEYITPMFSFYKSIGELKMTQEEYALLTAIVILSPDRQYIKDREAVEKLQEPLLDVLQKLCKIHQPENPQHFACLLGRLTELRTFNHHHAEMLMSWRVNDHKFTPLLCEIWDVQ
Sequence of Vitamin D3 receptor (Homo sapiens) (P11473 whole entry, looked up): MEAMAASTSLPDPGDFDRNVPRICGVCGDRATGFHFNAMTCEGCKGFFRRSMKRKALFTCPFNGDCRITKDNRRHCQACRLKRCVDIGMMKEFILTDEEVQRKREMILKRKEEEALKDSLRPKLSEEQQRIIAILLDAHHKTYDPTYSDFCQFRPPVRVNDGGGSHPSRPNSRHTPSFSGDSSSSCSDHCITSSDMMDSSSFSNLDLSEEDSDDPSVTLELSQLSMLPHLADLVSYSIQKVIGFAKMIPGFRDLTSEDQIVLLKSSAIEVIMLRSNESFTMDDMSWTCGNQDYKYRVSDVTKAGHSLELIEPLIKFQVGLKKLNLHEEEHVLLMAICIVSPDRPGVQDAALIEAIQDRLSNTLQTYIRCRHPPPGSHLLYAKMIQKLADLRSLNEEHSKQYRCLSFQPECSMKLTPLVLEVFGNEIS

Regarding `O=C(O)Cc1ccc(CCNS(=O)(=O)c2ccc(Cl)cc2)cc1`, the Potency result in test [1], in [3], in [4], in test [6] and in test [8] was “inactive” in each case. Besides, the compound was classed as inactive in test [2], in [5] and in test [7].
As to `CC(C[N+](C)(C)C)OC(N)=O` (stereo not given), the Potency entry in [1], in [3], in test [4], in test [6] and in test [8] was “inactive” throughout. In addition, the result in [2], in test [5] and in [7] was inactive.
For the compound `CCOC(C)(C)C`, the Potency result in test [1], in test [3], in test [4], in test [6] and in test [8] was “inactive” each time. Also, the compound was classed as inactive in test [2], in test [5], in [7], in test [9] and in [10].
Turning to `FC1(F)C(F)(F)C(F)(F)C2(F)C(F)(F)C(F)(F)C(F)(F)C(F)(F)C2(F)C1(F)F` (stereo not given), the Potency result in test [1], in [3], in test [4], in test [6] and in [8] was “inactive” in each case. For the same compound, the compound was classed as inactive in [2], in [5], in test [7] and in test [9].
On to `C[N+](C)(C)CCCCCC[N+](C)(C)C`, for which the Potency result in test [1], in [3], in test [4] and in test [8] was “inactive” in each case. Also, the compound was classed as inactive in [2], in test [5] and in test [7].
In the case of `CCC(=O)OC(C)c1ccccc1` (stereo not given), the Potency result in [1], in test [3], in [4], in [6] and in test [8] was “inactive” each time. The compound was called inactive in test [2], in test [5], in [7] and in test [9].
As to `COC(=O)C1=C(C)NC(C)=C(C(=O)OC)C1c1ccccc1[N+](=O)[O-]`, the Potency in [1] is 49 µM (active) and inactive. The result in test [2], in test [5], in [7], in test [9] and in [10] was inactive. The Potency entry in test [3], in test [4], in test [6] and in test [8] was “inactive” throughout.
Consider `CCOC(=O)CCC(C)=O`, for which the Potency entry in [1], in test [3], in [4], in [6] and in [8] was “inactive” each time. Moreover, the outcome in [2], in [5], in test [7], in [9] and in [10] was inactive.
Consider `COC(=O)c1cc(C(=O)OC)cc(S(=O)(=O)O)c1`, for which the Potency result in [1], in [3], in test [4], in test [6] and in [8] was “inactive” throughout. Further, the call in test [2], in test [5], in test [7], in test [9] and in test [10] was inactive.
For `CC(=O)CC(C)C`, the Potency result in [1], in [3], in test [4], in test [6] and in [8] was “inactive” in each case. The call in test [2], in [5], in test [7], in test [9] and in test [10] was inactive.
Turning to `CO/N=C(/C(=O)N[C@@H]1C(=O)N2C(C(=O)OCOC(=O)C(C)(C)C)=C(C)CS[C@H]12)c1csc(N)n1`, the Potency entry in [1], in [3], in test [4], in test [6] and in test [8] was “inactive” each time. Also, the compound was called inactive in test [2], in [5], in test [7] and in test [9].
As to `CCCCOCCOCCOCCCC`, the Potency result in test [1], in [3], in test [4] and in [8] was “inactive” throughout. Further, the call in test [2], in [5] and in [7] was inactive.
For `NCCCNCCSP(=O)(O)O`, the results for the activity change, negative = cytotoxicity in test [1] and in test [8] were 8.83% [at 13.2 µM] (inactive) and 2.46% [at 13.2 µM] (inactive), respectively. The figures for the activation in test [2] and in test [7] were -0.031% [at 13.2 µM] (inactive) and 0.213% [at 13.2 µM] (inactive), respectively. Further, the results for the viability change, negative = cytotoxic in [3] and in test [6] were 1.09% [at 13.7 µM] (inactive) and 7.81% [at 13.2 µM] (inactive), respectively. The ratio activity, negative = inhibition in test [4] is -0.162% [at 13.7 µM] (inactive). The activity change, negative = inhibition in [5] is 5.47% [at 13.2 µM] (inactive).
On to `C=C[Si](OC(=C)C)(OC(=C)C)OC(=C)C`, for which the Potency entry in test [1], in test [3], in test [4], in test [6] and in test [8] was “inactive” each time. Moreover, the result in test [2], in [5], in test [7], in [9] and in [10] was inactive.
As for `C=C(C)CS(=O)(=O)O`, the Potency result in test [1], in [3], in test [4] and in test [6] was “inactive” in each case. For the same compound, the result in [2], in test [5] and in test [7] was inactive.
Take `CCCCCSCCCCC`: the Potency entry in [1], in [3], in test [4] and in test [8] was “inactive” in each case. Moreover, the call in test [2], in [5] and in test [7] was inactive.
With `CCCCCCCCCCCCCCCCC`, the Potency result in test [1], in [3], in test [4], in test [6] and in test [8] was “inactive” each time. In addition, the compound was classed as inactive in test [2], in [5], in test [7], in [9] and in test [10].
As to `CCO[Si](CCC1CCC2OC2C1)(OCC)OCC` (stereo not given), the Potency entry in test [1], in test [3], in test [4], in [6] and in test [8] was “inactive” in each case. The compound was classed as inactive in test [2], in [5], in [7] and in test [10].
For `COC(C)(C)CCCC(C)CC=O` (stereo not given), the Potency result in [1], in test [3], in test [4], in [6] and in test [8] was “inactive” throughout. Further, the result in test [2], in [5], in [7], in test [9] and in [10] was inactive.
Consider `C1OCOCO1`, for which the Potency result in test [1], in test [3], in [4], in test [6] and in test [8] was “inactive” in each case. The compound was called inactive in test [2], in [5] and in test [7].
For `N=C(N)c1ccc2cc(OC(=O)c3ccc(N=C(N)N)cc3)ccc2c1`, the Potency entry in test [1], in test [3], in [4], in test [6] and in test [8] was “inactive” throughout. Further, the result in test [2], in test [5], in test [7] and in [9] was inactive.
On to `CCO/C([O-])=N/c1c[n+](N2CCOCC2)no1`, for which the Potency entry in test [1], in [3], in test [4], in test [6] and in test [8] was “inactive” in each case. Further, the outcome in test [2], in test [5], in test [7] and in [10] was inactive.
Regarding `O=C1CC2CC1C1CCCC21` (stereo not given), the Potency entry in test [1], in test [3], in test [4] and in test [8] was “inactive” each time. In addition, the call in test [2], in test [5] and in test [7] was inactive.
Regarding `Cc1ccc(C#N)cc1`, the Potency result in test [1], in test [3], in [4], in test [6] and in test [8] was “inactive” in each case. In addition, the compound was classed as inactive in test [2], in test [5], in test [7] and in test [9].
